Only some compounds are listed: those with a hit (about 1.4% of all), similar ones and a draw of the others.
AmpC inh no detg: blocks E. coli AmpC beta-lactamase in detergent-free assay | hit rate 0.52% among 330,000 | AID 485341 | AmpC nitrocefin hydrolysis, absorbance 480 nm, 0.0001% Triton | Potency, µM (series often up to 57.1 µM), for inactives: at the top dose activity change, negative = inhibition, hits mostly inhibitors;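 further: plate controls were no compound for no effect and no enzyme for full effect; nearly all actives have a fitted effect of over 20% in size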
Target sequence (P00811 whole entry, looked up): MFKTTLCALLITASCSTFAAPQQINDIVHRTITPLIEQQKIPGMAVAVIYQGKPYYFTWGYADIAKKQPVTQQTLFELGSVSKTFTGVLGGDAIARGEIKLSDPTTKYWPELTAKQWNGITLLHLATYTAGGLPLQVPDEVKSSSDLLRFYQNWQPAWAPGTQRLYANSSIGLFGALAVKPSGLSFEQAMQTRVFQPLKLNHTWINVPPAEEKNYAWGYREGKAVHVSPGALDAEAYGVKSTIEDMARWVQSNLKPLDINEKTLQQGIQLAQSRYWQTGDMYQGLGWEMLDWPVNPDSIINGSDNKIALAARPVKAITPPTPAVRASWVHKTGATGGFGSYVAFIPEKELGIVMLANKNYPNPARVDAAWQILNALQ
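20 mM phosphate pH 7.0 + 0.01% (detergent screen) or 0.0001% Triton X-100; 5.3 nM AmpC reagent; cpd preinc 15 min RT; nitrocefin (800 uM stock) to start; A480 q20 s × 4 min; Activity was normalised to no-enzyme and no-compound control wells.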
AmpC detergent: blocks E. coli AmpC beta-lactamase in detergent assay; hit rate 0.041% among 370,000; AmpC hydrolysis of nitrocefin, absorbance 480 nm, 0.01% Triton; Potency, µM (highest dose often 114 µM), for inactives: at the highest dose activity change, negative = inhibition, actives largely listed as inhibitors;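 further: 0% = no-compound wells and -100% = no-enzyme wells; nearly all actives have a fitted effect of over 25% in size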
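AmpC (5.3 nM in the dispensed reagent) in 20 mM phosphate pH 7.0 with 0.01% (detergent screen) or 0.0001% Triton X-100 was preincubated with compounds for 15 min at room temperature. Nitrocefin was then added from an 800 uM solution, and hydrolysis was followed at 480 nm.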
SARS PLpro yeast: SARS-CoV PLP inhibition in yeast; S. cerevisiae expressing SARS-CoV PLpro, growth rescue; Potency, µM (top dose mostly 32.9 µM), for the others: at the top dose activity, positive = growth rescue, usual class: activators; hit rate 0.19% among 330,000; calls by dose curve; further: 0% is about no effect; nearly all actives have a fitted effect of over 55% in size
FBPA Giardia inh: inhibitors of Giardia lamblia fructose-1,6-bisphosphate aldolase; A8B2U2; purified Giardia FBPA; Potency, µM (doses to about 59.6 µM), for inactives: at the top dose activity, negative = inhibition, actives largely listed as inhibitors; hit rate 0.71% among 290,000; AID 2451; further: on the % scale 0 is the no-effect control and ±100 the full control effect; nearly all actives have a fitted effect of over 55% in size
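Giardia FBPA (40 nM reagent) was preincubated 10 min at RT with compound (up to 57.5 uM final), then substrate plus GAPDH/TPI/NAD/arsenate coupling system with diaphorase/resazurin was added; resorufin fluorescence (525/598 nm) was read after 20 min.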
NS1 function inh: blocks influenza NS1 protein function | hit rate 0.4% among 270,000 | Potency, µM (doses to about 46.1 µM), inactives show at the highest dose activity, positive = more growth | AID 2326; calls by dose curve; further: actives are rising curves; nearly all actives have a fitted effect of over 50% in size
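Compounds were scored for reversing the slow growth caused by influenza A NS1 in S. cerevisiae, measured by optical density at 600 nm. Assay medium contained 2% galactose at pH 6.0; NS1-free yeast of the same strain were the positive control.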
Starred values were filed as active, the others as inactive; ? = inconclusive; · = no result given; [ ] = dose if it differs, or a comment. Unless noted, the call rests on the fitted dose curve; in most records, active means well fitted curve in the direction sought with a large enough effect; inconclusive means small, poorly fitted or top-dose-only effect, or another doubt; inactive means no such curve, though single readings can be large; an effect the other way counts as inactive or inconclusive. Potency means the concentration at half of the fitted maximal effect.

SMILES	AmpC inh no detg	AmpC detergent	SARS PLpro yeast	FBPA Giardia inh	NS1 function inh
COc1ccc(CN2c3c(Br)cccc3C(=O)CS2(=O)=O)cc1	13µM*	·	-62%	·	·
Cc1cc(C(=O)NNC(=S)NC(=O)/C=C/c2ccccc2Cl)n[nH]1	-40%	?	10µM*	?	17%
CCOC(=O)/C=C1\SCC(=O)N1CC(=O)NC(C)c1ccccc1 (stereo not given)	-22%	-5%	-16%	-2%	11%
Cc1ccc2[nH]c3c(=S)nc[nH]c3c2c1	-11%	?	·	-2%	9%
CC(C)c1ccc(C(=O)NC(=S)Nc2ccc3[nH]c(=O)[nH]c3c2)cc1	8.9µM*	1%	0%	-4%	4%
CC1CCN(c2ccccc2NC(=S)NC(=O)c2cccs2)CC1	10µM*	-3%	13%	1%	9%
Cc1ccc(NC(=O)CSc2nc(O)c(Cc3ccccc3)c(=O)n2-c2ccccc2)cc1	11µM*	-7%	3%	9%	?
CC(C)(C)c1ccc(C(=O)NCC(=O)N/N=C/c2ccccc2OCC(=O)O)cc1	-9%	7%	-1%	-3%	2%
Cn1c(-c2ccc3ccccc3n2)nc2cnccc21	-8%	?	-9%	0%	-29%
COc1cc(C2NC(=O)NC(C)=C2C(=O)OC2CCCC(C)C2)cc(Br)c1O (stereo not given)	53%	?	1%	-1%	7%
O=C1C=C(Nc2ccccc2O)c2ccccc2C1=O	-21%	?	-22%	18µM*	-80%
Cc1cccc(N2CSC3=C(C#N)C(c4ccc(C)o4)CC(=O)N3C2)c1 (stereo not given)	-46%	?	4%	?	1.8µM*
CSCCC(NS(=O)(=O)c1ccc2c(c1)oc(=O)n2C)C(=O)N1CCN(c2ccc(F)cc2)CC1 (stereo not given)	·	3%	·	·	·
COc1ccccc1C(=O)NNC(=O)c1csc(N2CCOCC2)n1	-13%	?	·	·	·
Cc1ccc(C(=O)OCC(=O)NCc2cccs2)s1	-10%	-16%	-3%	·	·
Cc1nnc(SCC(=O)c2c(N)n(C)c(=O)n(C)c2=O)n1Cc1ccccc1	0%	-13%	22µM*	5%	3%
COc1ccccc1-c1ocnc1C(=O)N1CCN(S(=O)(=O)c2ccc(NC(C)=O)cc2)CC1	27%	-10%	-3%	11%	-8%
O=C(CN1CCOCC1)N/N=C/c1ccc(-c2ccc(C(=O)O)cc2)o1	-12%	-1%	0%	?	8%
COc1cccc(CNS(=O)(=O)c2ccc(S(=O)(=O)N3CCCC3)cc2)c1	156%	-2%	0%	7.9µM*	4%
Cn1cc(S(=O)(=O)N2CCN(c3cccc(Cl)c3)CC2)c(=O)n(C)c1=O	41%	9%	0%	5%	-1%
CC1(C)N(O)C(c2ccc(C(=O)O)cc2)=[N+]([O-])C1(C)C	·	·	·	40µM*	·
COc1ccc(N2CCN(CCNC(=O)Nc3cccc(C)c3C)CC2)cc1	-4%	2%	0%	2%	0%
O=C(NCCCN1CCOCC1)c1sc2cc([N+](=O)[O-])ccc2c1Cl	-30%	?	-1%	2.5µM*	·
CCCCOc1ccc(-c2nnn(CC(=O)NCCc3c[nH]c4ccccc34)n2)cc1	0.28µM*	0%	-1%	-2%	16%
CCCOc1ccc2cc(-c3ccccn3)c(=O)oc2c1	-4%	0%	-33%	-8%	-8%
SMILES	AmpC inh no detg	AmpC detergent	SARS PLpro yeast	FBPA Giardia inh	NS1 function inh
C=CCOc1ccccc1CN1CCSCC1	-20%	-11%	1%	-26%	-5%
C#CCn1c(=NC(=O)CN2C(=O)CCC2=O)sc2cc(S(N)(=O)=O)ccc21	-16%	-9%	-31%	2%	-1%
CCCOc1ccccc1NC(=O)CC1Nc2ccccc2NC1=O (stereo not given)	18µM*	-9%	4%	-6%	-33%
O=C(CSc1ccc2nnc(-c3ccc(Cl)cc3)n2n1)N1CCc2ccccc21	6.3µM*	-16%	-1%	-9%	3%
COc1ccc(Cl)cc1C(=O)NCC(c1ccco1)N1CCCC1 (stereo not given)	0.16µM*	3%	0%	-1%	0%
Cc1sc2nc(COC(=O)c3ccc(O)cc3)[nH]c(=O)c2c1C	14µM*	3%	0%	-17%	-2%
COC(=O)C(=C/C(C)=C/c1cccs1)C(=O)OC	-7%	1%	-3%	3%	-68%
OCCN1CCN(c2ncnc3nc[nH]c23)CC1	45µM*	?	2%	-11%	-105%
COc1ccccc1Nc1nc(N)nc(CSC(=S)N2CCN(c3ccccc3)CC2)n1	0%	-3%	2%	-1%	·
Cn1nc(-c2ccc(N3CCCCC3)c(NC(=O)c3ccc(Cl)cc3)c2)c2ccccc2c1=O	·	8%	·	·	·
CCc1c(C(=O)N/N=C/c2cn[nH]c2-c2ccc(F)cc2)csc1C	16µM*	?	1%	-12%	-7%
CCOC(=O)Cc1csc(NC(=S)NC(=O)c2ccccc2C)n1	-36%	?	-7%	?	-38%
Fc1ccc(N2CCN(c3ncnc4nc[nH]c34)CC2)cc1	20µM*	?	-6%	2%	-2%
NNc1nncc2ccccc12	·	·	·	5µM*	-19%
Cc1cccc(NC(=O)C2C3CCC4C(CCC32)C4(Cl)Cl)c1 (stereo not given)	32µM*	-1%	0%	0%	3%
NC(=O)C1CCN(C(=O)CC2(CC(=O)O)CCCCC2)CC1	-6%	-2%	1%	2%	·
CO[C@@]1(NC(=O)C2SC(=C(C(N)=O)C(=O)O)S2)C(=O)N2C(C(=O)O)=C(CSc3nnnn3C)CS[C@@H]21 (stereo not given in full)	7.1µM*	18µM*	·	·	·
CCN(CC)C(=O)C1=C(C)Nc2nc3ccccc3n2C1c1ccc(Cl)cc1 (stereo not given)	·	18%	·	·	·
CCOc1ccc(N2C(=O)CC(NCC3CCCO3)C2=O)cc1 (stereo not given)	2%	-3%	2%	-3%	-3%
CCOC(=O)c1c(NC(=O)C(C)Sc2cn(CCNC(=O)c3ccc(OC)c(OC)c3)c3ccccc23)sc2c1CCC2 (stereo not given)	·	10%	·	·	·
O=C(Cn1cncn1)N1CCN(c2ccc(F)cc2)CC1	-17%	-3%	0%	2%	0%
O=C(NC(=S)NCCC1=CCCCC1)c1cncc(Br)c1	?	1%	13µM*	5%	14%
COc1ccc(NC(=O)c2cc3c([nH]c4ccccc43)c(C)n2)cc1	8.9µM*	-7%	2%	-5%	-7%
Cc1ccn2c(C(=O)CSc3ccc(Cl)cc3)c(C)nc2c1	0.32µM*	-4%	-2%	0%	3%
